# Assay outcomes: PubChem BioAssay, National Center for Advancing Translational Sciences (NCATS)
# PLK1 PBD inh: PLK1 (human) polo-box domain binding inhibition | P53350 | Plk1 PBD binding of FITC phosphopeptide, fluorescence polarization | Potency, µM, for the others: max response, negative = inhibition, actives largely listed as inhibitors | 360,000 compounds, 2.8% hits; note: series mostly up to about 57 µM; % is set by controls: 0 for no effect and ±100 for the full control effect; nearly all actives have a fitted effect of over 65% in size
# G9a inh: G9a (human) methyltransferase inhibition; 350,000 compounds, 8.8% hits; G9a H3K9 monomethylation, AlphaScreen, 2 h; Q96KQ7; Potency, µM (titrated, usually from 102 µM), for inactives: at the top dose activity, negative = inhibition, actives largely listed as inhibitors; note: % is set by controls: 0 for no effect and ±100 for the full control effect; nearly all actives have a fitted effect of over 75% in size
# Target sequence (Q96KQ7 913-1193 limits assumed): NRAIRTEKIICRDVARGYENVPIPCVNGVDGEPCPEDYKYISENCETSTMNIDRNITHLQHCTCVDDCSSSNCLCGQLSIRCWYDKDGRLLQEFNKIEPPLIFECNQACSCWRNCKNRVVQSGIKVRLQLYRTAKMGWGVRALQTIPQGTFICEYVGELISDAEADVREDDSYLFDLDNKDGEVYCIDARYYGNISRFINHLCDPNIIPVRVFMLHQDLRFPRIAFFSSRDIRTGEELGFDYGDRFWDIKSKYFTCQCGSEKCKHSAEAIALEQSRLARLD
#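 Step 1: enzyme (final 20 nM) with compound, 15 min RT. Step 2: substrate peptide 500 nM and SAM 20 uM, 2 h RT. Step 3: anti-H3K9me1 antibody and AlphaScreen beads, 10 min, then plate read.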
# BAZ2B inh: inhibitors of human BAZ2B bromodomain; Q9UIF8; AlphaScreen BAZ2B-H3K14Ac peptide displacement; Potency, µM (doses to about 114 µM), without a hit: at the top dose activity change, negative = inhibition, actives largely listed as inhibitors; 360,000 compounds, 4.4% hits; note: % is set by controls: 0 for no effect and ±100 for the full control effect; nearly all actives have a fitted effect of over 60% in size
#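 AlphaScreen luminescence quantifies BAZ2B engagement of H3K14Ac peptide; the protein and biotinylated peptide are both at 50 nM final, buffer PBS pH 7.4 with 0.01% Tween-20, all steps at room temperature.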
# HP1b binding inh: HP1-beta chromodomain-methylated histone interaction inhibition. P83916. AlphaScreen HP1-beta / biotin-H3K9me3 peptide binding. Potency, µM (titrated, usually from 114 µM), without a hit: at the top dose activity change, negative = inhibition, most hits filed as inhibitors. 390,000 compounds, 0.56% hits; note: nearly all actives have a fitted effect of over 70% in size
# Target sequence (P83916 whole entry, looked up): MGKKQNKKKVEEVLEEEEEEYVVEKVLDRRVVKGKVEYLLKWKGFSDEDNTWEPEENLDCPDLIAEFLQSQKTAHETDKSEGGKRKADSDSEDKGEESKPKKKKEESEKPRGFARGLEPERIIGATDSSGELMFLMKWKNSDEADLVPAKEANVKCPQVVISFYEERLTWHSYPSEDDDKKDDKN
#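 AlphaScreen: HP1-beta (50 nM) preformed 30 min with biotin-H3(1-18)K9me3 peptide (50 nM) in PBS pH 7.4, 0.01% Tween-20. Compound added for 30 min at RT, then streptavidin donor/nickel chelate acceptor beads (10 ug/mL) for 30 min.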
# JMJD2A Tudor inh: JMJD2A Tudor domain (human) inhibition. AID 504339. O75164. Potency, µM (highest dose often 114 µM), inactives show at the top dose activity change, negative = inhibition, usual class: inhibitors. 390,000 compounds, 4.4% hits. AlphaScreen JMJD2A-Tudor / H3K4me3 peptide binding; note: % is set by controls: 0 for no effect and ±100 for the full control effect; nearly all actives have a fitted effect of over 50% in size
# Sfp PPTase inh: blocks B. subtilis Sfp PPTase activity | Q9F4F7 | 310,000 compounds, 3.5% hits | Biochemical Sfp PPTase activity, qHTS | Potency, µM, inactives show largest response in the series, negative = inhibition, usual class: inhibitors;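 note: the enzyme is Sfp with the accession as filed and its product quenches rhodamine fluorescence; 0% = enzyme reaction without inhibitor and -100% = no enzyme wells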
#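 Step 1, compound plus 15 nM Sfp-PPTase, 15 min, room temperature. Step 2, add rhodamine-CoA (5 uM) and BHQ-2-YbbR (12.5 uM). Step 3, read 525/598 nm fluorescence at 0 and 30 min.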
# * hit, by the source's call; u = inconclusive; x = no result shown; [ ] = remark or other dose. An excerpt weighted towards active compounds, which were near 12% of everything screened. Calls come from the whole dose curve; as a rule, active = well fitted curve in the direction sought with a large enough effect; inconclusive = small, poorly fitted or top-dose-only effect, or another doubt; inactive = no such curve, though single readings can be large; an effect the other way counts as inactive or inconclusive. Potency is the fitted concentration of half-maximal effect.
SMILES,PLK1 PBD inh,G9a inh,BAZ2B inh,HP1b binding inh,JMJD2A Tudor inh,Sfp PPTase inh
CC[C@]1(C(=O)OC)[C@H]2C(=O)N(Cc3ccccc3)C(=O)[C@H]2[C@H]2CN=C(SCC3CC3)N21,-5.7%,x,x,18.8%,79.4µM*,x
C=CCn1c(Cc2cccs2)nnc1SCC(=O)NCc1ccco1,-22.0%,44.7µM*,u,18.8%,u,7.9%
Cc1cccc(CNC(=O)Cn2nc(C)n3c(cc4cc(F)ccc43)c2=O)c1,x,7.3%[59 µM],2.0%,28.0%,0.4%,x
Cc1ccc(/C=C2\SC(N3CCCCC3)=NC2=O)cc1,23.8µM*,15.5%,2.1%,-17.6%,u,-1.3%
O=C(CSc1nncc(=O)[nH]1)Nc1cccc([N+](=O)[O-])c1,21.2µM*,-13.3%,-20.5%,51.2%,-13.1%,-5.1%
CC(C)C(NS(=O)(=O)c1cccc(C(F)(F)F)c1)C(=O)N1CCc2ccccc2C1 (stereo not given),-7.8%,29.7%,3.7%,2.5%,-15.4%,-5.2%
COc1cccc(C(=O)NC2CC3CCCC(C2)N3CC(=O)Nc2ccccc2)c1 (stereo not given),-19.4%,-14.6%[12.7 µM],u,52.2%,-29.8%[57.1 µM],-12.1%
CCN(CC)c1nc2ccccc2nc1C(C#N)C(=O)NCCc1ccccc1 (stereo not given),13.4µM*,u,2.6%,56.7%,0.0%,-10.2%
NC(=O)c1ccc(NC(=O)COC(=O)CC23CC4CC(CC(Br)(C4)C2)C3)cc1,-2.1%,x,x,23.0%,-20.5%,x
CCOc1cc(/C=N/NC(=O)Cc2ccc(C(F)(F)F)cc2[N+](=O)[O-])ccc1O,-7.8%,u,-9.0%,13.3%,3.4%,20.0%
COc1ccc(Br)cc1CNC(=O)Cn1ncn2nc(-c3cccs3)cc2c1=O,x,-33.9%[59 µM],-28.9%,18.5%,-10.6%,x
CC(C)[C@H](NC(=O)[C@H](Cc1ccccc1)n1c(=O)[nH]c2ccccc2c1=O)C(=O)N1CCC[C@@H]1C(=O)O,2.8%,x,-10.9%,35.1%,-6.8%,7.4%
CC(C)=CCCC1=CC[C@H](C(=O)O)[C@H](C(=O)O)C1,x,x,x,x,x,8.8%
O=[N+]([O-])c1c(Nc2ccccn2)cc(Cl)c2nonc12,-97.0%,0.708µM*,u,u,u,7.94µM*
Nc1ccc(S(=O)(=O)N2CCN(S(=O)(=O)c3ccc4c(c3)OCCO4)CC2)cc1,x,x,x,x,-5.4%,x
Cc1cccc(NC(=O)/C(=C\c2ccc([N+](=O)[O-])o2)NC(=O)c2ccc(Cl)cc2)c1,-13.4%,u,50.1µM*,u,35.5µM*,11.9%
CN(C)c1ccc(C(CNS(=O)(=O)c2ccc([N+](=O)[O-])cc2)N2CCCC2)cc1 (stereo not given),1.6%,44.7µM*,6.2%,u,44.7µM*,x
COc1ccccc1-c1nnc(SCC(=O)NC2CCCCC2)o1,26.7µM*,-0.9%,9.2%,-15.1%,u,-3.0%
CN(C)Cc1ccccc1-c1nc(NCc2cccs2)c2ccccc2n1,x,19.9%[0.501 µM],x,x,x,7.3%
O=C(NC1CCCCC1)c1cc2c(Cl)nc3ccccc3c2s1,x,0.7%[59 µM],-3.9%,41.4%,-2.0%,x
O=C1CC(NCc2ccc(F)cc2)C(=O)N1c1ccccc1 (stereo not given),-9.4%,-47.6%,-15.2%,41.4%,-10.6%,9.0%
CCc1ccc2ncc(S(=O)(=O)c3ccc(Cl)cc3)c(N3CCN(CC)CC3)c2c1,x,-48.8%[59 µM],u,4.6%,u,x
CC(=O)c1c(N2CCOCC2)nc(=O)n(-c2ccccc2)c1C,-3.4%,44.7µM*,0.8%,12.9%,-29.3%,-25.6%
COc1cc(/C=C/C(=O)O)cc(S(=O)(=O)N2CCCc3ccccc32)c1OC,26.7µM*,u,-18.8%,-15.2%,-8.8%[11.4 µM],6.6%
CC1(C(=O)Nc2cccc(C(F)(F)F)c2)Cc2c(-c3ccc4c(c3)OCO4)ccnc2O1 (stereo not given),-3.4%,x,x,x,x,x
SMILES,PLK1 PBD inh,G9a inh,BAZ2B inh,HP1b binding inh,JMJD2A Tudor inh,Sfp PPTase inh
C=C(C)CSC1=C(C#N)C(c2ccsc2)CC(=O)N1 (stereo not given),-24.4%,2.6%[12.7 µM],15.2%,11.0%,-14.2%,28.2µM*
Cc1occc1C(=O)Nc1cccc2ccccc12,-6.3%,11.2µM*,-30.9%,4.8%,-15.5%,-9.4%
Nc1c(C(=O)Nc2ccc3c(c2)OCCO3)nnn1Cc1cccc(F)c1,0.7%,5.6%,10.5%,14.9%,-17.0%,x
O=C(COc1ccc2c(c1)CCC2)N1CCc2ccccc21,3.77µM*,-3.1%[59 µM],1.1%,u,39.8µM*,-5.7%
Cc1cccc(C)c1NC(=S)Nc1ccc(F)cc1,-2.4%,0.0%,-22.1%,23.3%,-10.4%,17.6%
O=C(O)c1cnc2[nH]c3ccccc3n2c1=O,-14.1%,50.1µM*,-35.0%,0.4%,u,13.0%
COc1ccc2c(c1)C(=O)/C(=C/C=C/c1ccccc1)CC2,-17.1%,31.6µM*,6.8%,28.6%,-28.2%[57.1 µM],-13.3%
CCC(C)C(NC(=O)c1ccccc1NC(=O)c1ccccc1)C(=O)O (stereo not given),26.7µM*,-18.7%,-12.0%,0.5%,-6.6%[11.4 µM],-20.8%
CN(C)c1ccc(/C=C2\C(=N)N3C(=NC2=O)Sc2cc(S(C)(=O)=O)ccc23)cc1,x,u,-5.8%,x,x,12.2%
CC1(C)CC(CC(=O)NNc2nc(-c3ccccc3)cs2)C(=O)O1 (stereo not given),26.7µM*,-4.3%[59 µM],-1.8%,u,u,5.0%
N#CC1=C(N)SC(N)=C(C#N)C1c1cccc(O)c1,-4.9%,u,u,4.1%,u,79.4µM*
CCc1ccc(CNC(=O)c2cnc3c(C)cccn3c2=O)cc1,x,23.8%[59 µM],-2.6%,42.6%,10.3%,x
Cc1ccccc1CCNCc1c(C(=O)O)c(C)n(Cc2c(F)cccc2Cl)c1C,x,-5.3%[59 µM],-16.0%,12.5%,-21.5%,x
Cc1sc(NC(=O)c2ccco2)nc1-c1ccc2c(c1)CC(C)N2C(=O)C1CC1 (stereo not given),-17.0%,44.7µM*,-3.9%,u,-26.3%,-18.2%
COc1ccc(OCC(CO)N2CCN(c3ccccc3)CC2)cc1 (stereo not given),0.8%,x,x,10.5%[57 µM],-19.3%,x
CC(C(=O)NNS(=O)(=O)c1cccc(C(F)(F)F)c1)n1nnc(N2CCOCC2)n1 (stereo not given),-1.8%,31.6µM*,-16.4%,15.5%,14.1µM*,8.4%
C/C=C/c1cc(CN2CCN(c3ccccc3)CC2)c(O)c(OC)c1,-1.3%,u,x,-0.8%,u,-0.1%
Cc1nnc(SCC(=O)N/N=C/c2ccc(-c3ccc(C)c(Cl)c3)o2)s1,-8.3%,11.2µM*,-35.0%,u,-9.7%,-26.7%
CCOc1ccc(NC(=O)CC2C(=O)OCCN2CC)cc1 (stereo not given),x,2.24µM*,u,0.5%,-14.6%,x
